# Assay outcomes: PubChem BioAssay, National Center for Advancing Translational Sciences (NCATS)
# Shown is part of a subset that was picked to be rich in hits.
# Cycloheximide cs = counter-screen for Shiga toxin inhibitors: cycloheximide protein synthesis inhibition | cell reporter, cycloheximide protein synthesis inhibition counterscreen | max response, % | 300,000 tested, 12% active | AID 2314; in the data active means max response mostly above about 13%, no sharp cut-off; inactive means mostly below about 14%; further: read at 38.3 µM for the half of the compounds with a filed dose
# TbPYK inhibitor = inhibitors of Trypanosoma brucei pyruvate kinase; Q57TT1; TbPYK enzyme, Kinase-Glo Plus ATP luminescence, 45 min; Potency, µM (doses to about 76.8 µM), hits mostly inhibitors; 410,000 tested, 0.12% active; further: nearly all actives have a fitted effect of over 50% in size
#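 T. brucei PYK with substrate was exposed to pin-transferred compounds across a concentration series, then started with 130 uM ADP (final). After 45 min at room temperature, Kinase-Glo Plus luminescence was read, normalized and curve-fitted.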
# Shiga inhibitor = Shiga toxin inhibition; Vero cells, Shiga toxin protein synthesis inhibition reporter; inhibition, % at 38.7 µM; 290,000 tested, 9.2% active; in the data active means inhibition mostly above about 28%, no sharp cut-off; inactive means mostly below about 43%
# LmPK inhibitor = inhibitors of Leishmania mexicana pyruvate kinase; Q27686; purified LmPK, Kinase-Glo ATP luminescence, 1 h; Potency, µM (doses to about 57.5 µM), hits mostly inhibitors; 290,000 tested, 0.37% active; AID 1721
#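 qHTS format; LmPK 0.1 nM; substrates PEP 0.5 mM and ADP 0.1 mM. One-hour room-temperature incubation, then coupled luciferase luminescence; 0.5 nM enzyme wells mark activation.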
# Giardia FBPA inh = inhibitors of Giardia lamblia fructose-1,6-bisphosphate aldolase; AID 2451; Potency, µM (top dose mostly 59.6 µM), actives largely listed as inhibitors; 290,000 tested, 0.71% active; A8B2U2; purified Giardia FBPA; further: nearly all actives have a fitted effect of over 55% in size
# Target sequence (A8B2U2 whole entry, looked up): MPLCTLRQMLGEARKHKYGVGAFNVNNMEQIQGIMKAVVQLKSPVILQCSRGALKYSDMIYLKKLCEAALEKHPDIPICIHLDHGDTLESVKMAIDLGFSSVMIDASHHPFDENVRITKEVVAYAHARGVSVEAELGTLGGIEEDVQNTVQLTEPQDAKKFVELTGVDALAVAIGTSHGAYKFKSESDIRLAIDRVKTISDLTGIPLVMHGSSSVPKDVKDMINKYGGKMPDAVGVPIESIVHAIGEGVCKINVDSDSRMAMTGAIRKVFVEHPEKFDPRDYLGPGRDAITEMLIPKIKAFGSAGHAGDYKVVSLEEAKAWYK
#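 40 nM FBPA preincubated 10 min at RT with compound (up to 57.5 uM final), then substrate plus GAPDH/TPI/NAD/arsenate coupling and diaphorase/resazurin added. Fluorescence read after 20 min at RT, 525/598 nm.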
# Sm TGR block = blocks Schistosoma mansoni thioredoxin glutathione reductase; Q962Y6; purified TGR, DTNB reduction, TNB absorbance 405 nm; Potency, µM (highest dose often 114 µM), hits mostly inhibitors; 360,000 tested, 3% active; further: nearly all actives have a fitted effect of over 60% in size
#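 TGR 20 nM + NADPH 100 uM (dispensed conc.), cpd preinc 15 min RT; start with NADPH (500 uM addition) then DTNB (15 mM addition). Kinetic TNB absorbance, 405 nm filter. Four-parameter Hill fit across titration.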
# A number is an active result; n = inactive; u = inconclusive; x = not tested or not shown; [ ] = another dose, or the depositor's remark. Unless noted, the call rests on the fitted dose curve; in most records, active means well fitted curve in the direction sought with a large enough effect; inconclusive means small, poorly fitted or top-dose-only effect, or another doubt; inactive means no such curve, though single readings can be large; an effect the other way counts as inactive or inconclusive.
SMILES,Cycloheximide cs,TbPYK inhibitor,Shiga inhibitor,LmPK inhibitor,Giardia FBPA inh,Sm TGR block
O=C1Nc2ccccc2/C1=N/N=C/c1cccc(O)c1,48.8,n,48.4,n,n,n
O=C(/C=C/c1ccc(Br)cc1)c1ccc(NC2=NCCCS2)cc1,n,n,n,n,n,n
S=c1[nH]nc(-c2ccc3ccccc3n2)n1-c1ccc2ncccc2c1,n,3.98µM,n,14.1µM,n,n
CCCc1cc(C(=O)NCCc2ccccc2)no1,53.4,n,86.5,n,n,n
CC(C)NC(=O)N1CCCC2(CCN(C(=O)c3cc(C(F)(F)F)cc(C(F)(F)F)c3)CC2)C1,x,n,x,x,n,x
Nc1ccc(S(=O)(=O)c2cc(O)c3ccccc3c2O)cc1,x,11.2µM,x,x,x,x
O=C(COc1ccc(Cl)cc1)NCCNC(=O)c1ccccn1,n,n,n,n,n,n
O=C(NCc1ccncc1)c1ccccc1Nc1ccc(SC(F)F)cc1,n,n,n,n,n,n
COc1ccccc1Cc1c(-c2ccc(C)cc2)nc2cc(C)c(Br)c(C)n12,x,n,x,x,x,x
COc1ccc(O)c(C2=Nc3ccccc3N=C(c3ccco3)C2)c1,8.7,n,n,n,u,n
CCOC(=O)Cn1c(=O)n(CC2CCCO2)c2nc(-c3ccccc3)nc(C(N)=O)c21 (centres undefined),x,n,x,x,x,n
c1ccc(CN(Cc2ccco2)C(c2ccncc2)c2nnnn2C2CCCC2)cc1 (centres undefined),n,n,n,n,u,22.4µM
CCC(NC(=O)c1cc(COc2cncc(Cl)c2)on1)c1ccc(C)cc1 (centres undefined),n,n,n,n,x,n
CC(C)=CC(=O)Nc1ccc(OCc2ccccc2)cc1,53,n,126,n,n,n
O=C(Nc1ccc(F)cc1)Nc1ccc2c(c1)CCC2,49,n,68,n,x,n
COC(c1ccccc1)c1nnc(CCC(=O)N(C)Cc2cccc(-n3cccn3)c2)o1 (centres undefined),33,n,107,n,n,n
CC(N)=Nc1ccc([N+](=O)[O-])cc1,n,n,n,n,n,n
O=C(NCCc1ccccc1)Nc1cccc(Cl)c1,49.3,n,n,n,n,n
C[C@@H](NCCCn1ccc(NC(=O)OCc2ccccc2)nc1=O)c1cccc2ccccc12,x,n,x,x,x,x
CC(C)OCCCN1C(=O)c2[nH]nc(-c3ccccc3O)c2C1c1ccccc1F (centres undefined),x,n,x,x,x,n
CN(C)c1ccc(N=Nc2ccc(C(=O)O)cc2)cc1,n,n,n,n,u,39.8µM
Cc1ccc(NC(=O)Nc2nnc(-c3ccccc3F)s2)cc1,n,n,n,n,n,n
CC(C)NC(=O)C1Cc2c(-c3ccc4c(c3)OCO4)ccnc2O1 (centres undefined),x,n,x,x,x,x
CNC(=S)N(C)/N=C1/C(=O)N(Cc2c(Cl)cccc2Cl)c2ccccc21,x,n,x,x,x,n
O=C(Nc1ccc(NC(=S)NC(=O)c2ccccc2Cl)cc1)c1cccc(Cl)c1,x,n,x,x,x,x
SMILES,Cycloheximide cs,TbPYK inhibitor,Shiga inhibitor,LmPK inhibitor,Giardia FBPA inh,Sm TGR block
Cc1ccc(C(=O)Nc2ccc(OCc3ccccc3)cc2)s1,18,n,n,n,n,n
O=C(CSc1nnc(-c2csc3c2CCCC3)o1)Nc1ccccc1,58,n,55,n,n,n
OC[C@H]1NC[C@@H](O)[C@@H](O)[C@@H]1O,n,x,n,x,n,x
COCCc1nn2c(=O)cc(COC(=O)COc3ccccc3C)nc2s1,x,n,x,x,x,n
O=C(NCCc1ccccc1Cl)c1ccc2c(=O)n(-c3ccccc3)c(=O)[nH]c2c1,x,n,x,x,x,n
COc1ccccc1CNC(=O)CCCNC(=O)Cn1cnc2sc(C)c(C)c2c1=O,n,n,n,n,n,n
COc1ccccc1C(C)NC(=O)CCC(=O)N1CCN(S(=O)(=O)c2ccc(Cl)cc2)CC1 (centres undefined),x,n,x,x,x,x
COc1ccc(C(=O)NC(=S)NC(C)C)cc1Br,23,n,65,n,n,16µM
